# Assay results reported in PubChem BioAssay (Tox21).
# Several values for one entry are separate records, joined by “and”; a condition that tells them apart may be missing. Equal entries are not always repeated. Inconclusive results are not listed. Entries that show only a call come without a potency. The source holds several records for some structures; these can differ, active in one and inactive in another. Activity calls are given as the source filed them. Unless noted, calls follow the shape of the dose curve; as a rule, active = well fitted curve in the direction sought with a large enough effect in the repeat runs; inconclusive = weak or mixed curves; inactive = no such curve, though single readings can be large; an effect the other way counts as inactive or inconclusive.
# Key:
# [1] = A CellTox Green Cytotoxicity Assay to monitor cytotoxicity in HepG2 cells - 8 hour (AID 1224890); also: nearly all actives have a fitted effect of over 45% in size
# How it was run: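 Continuous culture of HepG2 cells with a membrane-impermeant DNA dye; rising fluorescence marks dead cells. Compound exposure lasted up to 40 h at 37 C, with reads every 8 h from 0 h.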
# [2] = qHTS assay to identify small molecule antagonists of the estrogen receptor alpha (ER-alpha) signaling pathway using the BG1 cell line in the presence of 0.1 nM 17-beta-estradiol - cell viability counter screen (AID 1259241); also: nearly all actives have a fitted effect of over 40% in size; also: potency is read from the fitted curve at half-maximal effect
# How it was run: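 In this screen, hormone-deprived VM7Luc4E2 cells were seeded at 4,000 per well, dosed with compound and 0.1 nM estradiol final, and incubated 22 hr at 37C and 5% CO2; fluorogenic live-cell protease signal reported viability.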
# [3] = qHTS assay to identify small molecule antagonists of the androgen receptor (AR) signaling pathway using the MDA cell line in the presence of 0.5 nM R1881 - cell viability counter screen (AID 1259242); also: nearly all actives have a fitted effect of over 45% in size; also: potency is read from the fitted curve at half-maximal effect
# How it was run: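 Fluorescence from CellTiter-Fluor, which reports protease activity of live cells, was read 30 min after reagent addition to MDA-kb2 cells that had been incubated 16 hr with compound and 0.5 nM R1881.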
# [4] = biological target: Estrogen receptor (Homo sapiens) (UniProt P03372); assay: qHTS assay to identify small molecule antagonists of the estrogen receptor alpha (ER-alpha) signaling pathway using the BG1 cell line in the presence of 0.1 nM 17-beta-estradiol (AID 1259244); also: nearly all actives have a fitted effect of over 50% in size; also: potency is read from the fitted curve at half-maximal effect
# Sequence of Estrogen receptor (Homo sapiens) (P03372 whole entry, looked up): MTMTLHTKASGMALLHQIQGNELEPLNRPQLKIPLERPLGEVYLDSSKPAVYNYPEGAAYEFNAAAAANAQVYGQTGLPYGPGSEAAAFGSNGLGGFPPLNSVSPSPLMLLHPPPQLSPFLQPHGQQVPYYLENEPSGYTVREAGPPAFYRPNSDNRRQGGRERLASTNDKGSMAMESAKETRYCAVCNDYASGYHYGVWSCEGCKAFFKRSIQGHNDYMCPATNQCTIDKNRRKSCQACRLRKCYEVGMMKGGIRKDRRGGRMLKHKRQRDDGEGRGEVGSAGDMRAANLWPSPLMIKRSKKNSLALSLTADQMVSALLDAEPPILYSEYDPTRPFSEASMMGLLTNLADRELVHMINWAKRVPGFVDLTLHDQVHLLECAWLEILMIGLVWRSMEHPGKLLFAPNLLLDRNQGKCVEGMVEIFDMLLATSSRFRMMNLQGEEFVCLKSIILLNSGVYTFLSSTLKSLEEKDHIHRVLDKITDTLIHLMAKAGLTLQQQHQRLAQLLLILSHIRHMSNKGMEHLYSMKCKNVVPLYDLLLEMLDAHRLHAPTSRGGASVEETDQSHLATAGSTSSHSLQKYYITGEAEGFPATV
# How it was run: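 Quantitative high-throughput screen in VM7Luc4E2 cells: compound plus 0.1 nM E2 (final), 22 h, 37C, 5% CO2; ONE-Glo added, 30 min room temperature, luminescence measured.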
# [5] = qHTS assay to identify small molecule HDAC inhibitors (AID 1259364); also: nearly all actives have a fitted effect of over 45% in size; also: potency is read from the fitted curve at half-maximal effect
# How it was run: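 Endogenous HDAC class I/II activity was measured in wild-type HCT-116 cells by HDAC-Glo luminescence after 2 h compound treatment.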
# [6] = qHTS assay to identify small molecule HDAC inhibitors - cell viability counter screen (AID 1259365); also: series mostly up to about 92 µM; nearly all actives have a fitted effect of over 50% in size
# How it was run: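 Measured quantity is CellTiter-Glo luminescence from wild-type HCT-116 cells after compound incubation of 2hr at 37C, 5% CO2; reagent developed 30min at room temperature.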
# [7] = qHTS assay to identify small molecule agonists of the sonic hedgehog signaling (Shh) pathway - cell viability counter screen (AID 1259366); also: nearly all actives have a fitted effect of over 50% in size; also: potency is read from the fitted curve at half-maximal effect
# How it was run: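 In quantitative high-throughput format, 3T3 Gli1-Luc cells were exposed to compounds for 24hr and multiplexed for viability using CellTiter-Fluor, incubated 1hr at 37C before the fluorescence read.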
# [8] = qHTS assay to identify small molecule antagonists of the sonic hedgehog signaling (Shh) pathway - cell viability counter screen (AID 1259367); also: nearly all actives have a fitted effect of over 55% in size; also: potency is read from the fitted curve at half-maximal effect
# How it was run: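 NIH/3T3-derived Gli1-Luc reporter cells, 2,000/well, plated 4 hr before compound addition, then stimulated with conditioned medium for 24 hr at 37C. Viability measured in the same wells by CellTiter-Fluor fluorescence, reagent added at 23 hr for 1 hr.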
# [9] = qHTS assay to identify small molecule agonists of the sonic hedgehog signaling (Shh) pathway (AID 1259368; calls by dose curve;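 also: NIH/3T3-derived 3T3Gli1-Luc cells carrying a stable Gli1-driven firefly luciferase reporter; series mostly up to about 92 µM; nearly all actives have a fitted effect of over 15% in size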)
# How it was run: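 Luminescent signal was taken as a measure of Gli1-controlled luciferase expression in stably transfected NIH/3T3-derived cells that had been treated for 24 hr with compounds delivered in DMSO.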
# [10] = qHTS assay to identify small molecule antagonists of the sonic hedgehog signaling (Shh) pathway (AID 1259369; calls by dose curve; also: nearly all actives have a fitted effect of over 45% in size; also: potency is read from the fitted curve at half-maximal effect)
# How it was run: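 Screening used 3T3Gli1-Luc cells at 2,000 per well, compounds delivered in DMSO, and conditioned medium as agonist stimulus; plates incubated 24hr at 37 C and 5% CO2 before a 30min luciferase step.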
# [11] = qHTS assay to identify small molecule agonists of the androgen receptor (AR) signaling pathway in the presence of an antagonist - cell viability counter screen (AID 1259379); also: nearly all actives have a fitted effect of over 25% in size; also: potency is read from the fitted curve at half-maximal effect
# How it was run: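 In MDA-kb2 cells (human breast carcinoma, MMTV-luciferase), compounds at 15 concentrations plus 3.0uM nilutamide; 16 hr, 37C, 0% CO2; CellTiter-Fluor fluorescence read for viability.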
# [12] = qHTS assay to identify small molecule agonists of the estrogen receptor beta (ER-beta) signaling pathway - cell viability counter screen (AID 1259380); also: nearly all actives have a fitted effect of over 30% in size
# How it was run: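 Viability of ER-beta-UAS-bla HEK293T cells was determined by CellTiter-Glo luminescence following 16 hr treatment with test compounds at 37C.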
# [13] = biological target: Estrogen receptor (Homo sapiens) (UniProt P03372); assay: qHTS assay to identify small molecule agonists of the estrogen receptor alpha (ER-alpha) signaling pathway in the presence of an antagonist (AID 1259383; calls by dose curve; also: nearly all actives have a fitted effect of over 15% in size; also: potency is read from the fitted curve at half-maximal effect; as to activation: top concentration of the series differs between compounds)
# How it was run: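 In VM7Luc4E2 cells, 4,000 per well, compounds at 15 concentrations were co-incubated 22hr at 37C with 10.0nM final ICI-182,780. Luminescence from the stably transfected 4×ERE-luciferase reporter was recorded 30min after ONE-Glo addition.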
# [14] = qHTS assay to identify small molecule agonists or antagonists of the thyroid stimulating hormone receptor (TSHR) signaling pathway - wild type cell line counter screen (AID 1259384; calls by dose curve)
# How it was run: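 Wild-type Hek293 cells, 800/well, 18 h at 37C, then compound with Ro20-1724 for 30 min RT. cAMP by HTRF (cAMP-d2/anti-cAMP cryptate), 1 h RT, fluorescence read. 15 concentrations, triplicates.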
# [15] = biological target: Androgen receptor (Homo sapiens) (UniProt P10275); assay: qHTS assay to identify small molecule antagonists of the androgen receptor (AR) signaling pathway using the MDA cell line in the presence of 0.5 nM R1881 (AID 1259243); also: nearly all actives have a fitted effect of over 50% in size; also: potency is read from the fitted curve at half-maximal effect
# Sequence of Androgen receptor (Homo sapiens) (P10275 whole entry, looked up): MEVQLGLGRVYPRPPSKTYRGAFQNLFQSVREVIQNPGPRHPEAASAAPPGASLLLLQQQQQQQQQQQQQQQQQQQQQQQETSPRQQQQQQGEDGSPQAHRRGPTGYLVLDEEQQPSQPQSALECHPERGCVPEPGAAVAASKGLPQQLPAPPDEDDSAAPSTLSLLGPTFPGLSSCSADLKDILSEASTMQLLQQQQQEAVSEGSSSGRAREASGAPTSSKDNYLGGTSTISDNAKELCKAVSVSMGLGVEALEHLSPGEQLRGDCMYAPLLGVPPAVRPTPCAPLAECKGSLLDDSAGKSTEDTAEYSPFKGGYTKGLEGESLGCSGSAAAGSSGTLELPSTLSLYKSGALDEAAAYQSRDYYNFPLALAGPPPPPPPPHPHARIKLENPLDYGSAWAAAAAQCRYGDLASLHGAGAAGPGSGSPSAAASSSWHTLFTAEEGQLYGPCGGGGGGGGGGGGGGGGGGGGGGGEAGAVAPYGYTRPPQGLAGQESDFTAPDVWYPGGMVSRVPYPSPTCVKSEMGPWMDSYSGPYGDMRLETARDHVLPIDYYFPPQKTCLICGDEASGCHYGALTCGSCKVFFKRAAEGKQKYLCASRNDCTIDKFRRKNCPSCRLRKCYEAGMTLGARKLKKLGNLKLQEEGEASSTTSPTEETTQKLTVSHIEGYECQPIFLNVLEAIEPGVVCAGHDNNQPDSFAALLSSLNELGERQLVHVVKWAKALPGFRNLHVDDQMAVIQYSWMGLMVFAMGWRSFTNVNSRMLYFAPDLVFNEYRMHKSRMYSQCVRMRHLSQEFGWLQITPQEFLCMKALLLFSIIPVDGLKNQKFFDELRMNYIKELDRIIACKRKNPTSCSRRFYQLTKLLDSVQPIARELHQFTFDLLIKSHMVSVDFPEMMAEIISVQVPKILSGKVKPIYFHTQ
# How it was run: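 Inhibition of R1881 (0.5 nM final) induced reporter signal was measured in human MDA-kb2 cells; note the MMTV promoter also responds to GR. Exposure lasted 16 hr at 37C.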
# [16] = biological target: Estrogen receptor beta (Homo sapiens) (UniProt Q92731); assay: qHTS assay to identify small molecule antagonists of the estrogen receptor beta (ER-beta) signaling pathway (AID 1259378; active = well fitted inhibition curve with a large enough effect in the signal ratio in the repeat runs, not every such curve was filed as active; the % refers to the signal ratio; also: potency is read from the fitted curve at half-maximal effect)
# Sequence of Estrogen receptor beta (Homo sapiens) (Q92731 whole entry, looked up): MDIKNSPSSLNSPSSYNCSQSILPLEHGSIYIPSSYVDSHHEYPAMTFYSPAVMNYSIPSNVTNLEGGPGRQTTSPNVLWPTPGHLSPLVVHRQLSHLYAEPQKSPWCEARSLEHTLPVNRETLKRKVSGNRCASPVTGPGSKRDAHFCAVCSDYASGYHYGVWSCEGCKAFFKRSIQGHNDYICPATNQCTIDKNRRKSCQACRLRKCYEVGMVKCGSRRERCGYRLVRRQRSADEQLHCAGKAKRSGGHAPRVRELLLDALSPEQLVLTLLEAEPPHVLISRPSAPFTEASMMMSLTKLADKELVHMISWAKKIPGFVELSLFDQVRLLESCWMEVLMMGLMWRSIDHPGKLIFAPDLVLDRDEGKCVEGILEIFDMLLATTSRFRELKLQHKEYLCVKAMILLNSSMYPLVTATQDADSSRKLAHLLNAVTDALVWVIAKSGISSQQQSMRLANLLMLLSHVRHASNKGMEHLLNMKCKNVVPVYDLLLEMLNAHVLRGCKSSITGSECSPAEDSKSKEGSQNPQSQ
# How it was run: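 ER-beta-UAS-bla HEK293T cells in 2% charcoal-stripped FBS medium treated with compound plus 1nM final 17-beta-estradiol for 16 hr at 37C. Beta-lactamase reporter read by FRET substrate fluorescence after 2 hours at room temperature.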
# [17] = biological target: Androgen receptor (Homo sapiens) (UniProt P10275); assay: qHTS assay to identify small molecule agonists of the androgen receptor (AR) signaling pathway in the presence of an antagonist (AID 1259381; calls by dose curve; also: nearly all actives have a fitted effect of over 15% in size)
# How it was run: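 Here, 15-concentration compound series were pin-transferred onto MDA-kb2 MMTV-luciferase cells already dosed with nilutamide (3.0uM final). After 16hr at 37C, ONE-Glo was added and luminescence read 30min later at room temperature.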
# [18] = qHTS assay to identify small molecule antagonists of the estrogen receptor beta (ER-beta) signaling pathway - cell viability counter screen (AID 1259382); also: series mostly up to about 92 µM; nearly all actives have a fitted effect of over 55% in size
# How it was run: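 Tox21 10K library tested in qHTS format on ER-beta-bla HEK293T cells stimulated with 1nM E2; 16 hr treatment at 37C. Same-well CellTiter-Glo luminescence served as the cell viability measure.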
# [19] = biological target: Estrogen receptor beta (Homo sapiens) (UniProt Q92731); assay: qHTS assay to identify small molecule agonists of the estrogen receptor beta (ER-beta) signaling pathway (AID 1259377; active = well fitted activation curve with a large enough effect in the signal ratio in the repeat runs, not every such curve was filed as active; the % refers to the signal ratio)
# How it was run: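 Reporter cells (HEK293T, ER-beta-UAS-bla) receive compounds or DMSO after a 6 hr pre-incubation. They then incubate 16 hr at 37C/5% CO2, and fluorescence from LiveBLAzer B/G substrate is measured after 2 hours at room temperature.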
# [20] = qHTS assay to identify small molecule phospholipidosis (PLD) inducers (AID 1259344; active = well fitted curve in the direction sought with a large enough effect; an effect the other way counts as inactive or inconclusive)
# How it was run: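 HepG2 cells, 900/well, treated with compound plus LipidTOX Red for 24 h at 37 C; amiodarone positive and DMSO negative controls. Fixed with paraformaldehyde/Hoechst, then high-content imaging scored LipidTOX pit count and integrated intensity per well and per cell.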
SMILES,Potency [1],Potency [2],Potency [3],Potency [4],Potency [5],outcome [6],Potency [7],Potency [8],Potency [9],Potency [10],Potency [11],Potency [12],Potency [13],outcome [14],Potency [15],Potency [16],Potency [17],Potency [18],Potency [19],outcome [20]
O=P(O)(O)CCCl,inactive,inactive,inactive,inactive,inactive,inactive,inactive,inactive,inactive,inactive,inactive,inactive,inactive,inactive,–,–,–,–,–,–
CCCCNC(=O)n1c(NC(=O)OC)nc2ccccc21,inactive,inactive,inactive,inactive,21.6 µM (active) and 19.3 µM (active),inactive,inactive,60.8 µM (active) and inactive,inactive,30.5 µM (active) and inactive,inactive,inactive,inactive,inactive,inactive,inactive,inactive,inactive,–,–
COP(=S)(OC)Oc1ccc([N+](=O)[O-])cc1,inactive,inactive,inactive,inactive,inactive,inactive,inactive,inactive,inactive,inactive,–,inactive,inactive,inactive,–,inactive,–,–,inactive,–
Nc1ccncc1,inactive,inactive,inactive,inactive,–,inactive,inactive,inactive,inactive,inactive,inactive,inactive,inactive,inactive,inactive,inactive,inactive,inactive,–,inactive
CC(C)Oc1cc(-n2nc(C(C)(C)C)oc2=O)c(Cl)cc1Cl,inactive,inactive,inactive,61.1 µM (active),inactive,inactive,inactive,inactive,inactive,inactive,inactive,inactive,inactive,inactive,54.5 µM (active),–,inactive,inactive,inactive,–
CCCCCCCCC(=O)NCc1ccc(O)c(OC)c1,inactive,inactive,inactive,inactive,inactive,inactive,inactive,inactive,inactive,12.2 µM (active) and inactive,inactive,inactive,inactive,inactive,–,–,–,inactive,–,inactive
CCc1cccc(CC)c1N(COC)C(=O)CCl,inactive,inactive,inactive,47 µM (active),inactive,inactive,27.3 µM (active),59.1 µM (active),inactive,26.4 µM (active),inactive,–,inactive,inactive,23.5 µM (active) and 27.3 µM (active),30.6 µM (active),inactive,–,–,–
CCOc1cc(Oc2ccc(C(F)(F)F)cc2Cl)ccc1[N+](=O)[O-],inactive,inactive,inactive,inactive,inactive,inactive,inactive,inactive,inactive,inactive,inactive,inactive,inactive,inactive,–,inactive,–,–,inactive,–
C=C(C)[C@H]1Cc2c(ccc3c2O[C@@H]2COc4cc(OC)c(OC)cc4[C@@H]2C3=O)O1,inactive,0.0486 µM (active),78 nM (active) and 54.5 nM (active) and 106 nM (active),–,–,inactive,24.7 µM (active) and inactive,22 µM (active) and 6.11 µM (active),inactive,19.6 nM (active) and 5.45 µM (active) and inactive,55.2 nM (active) and 38.6 nM (active) and 47.3 nM (active),inactive,–,inactive,31 nM (active) and 19.3 nM (active) and 47.3 nM (active),–,inactive,–,–,inactive
CC(C)C(=O)OCC(C)(C)C(OC(=O)C(C)C)C(C)C (configuration not stated),inactive,inactive,inactive,inactive,inactive,inactive,inactive,inactive,inactive,inactive,inactive,inactive,inactive and 27.3 µM (active),inactive,–,inactive,–,inactive,–,–
Oc1c(Cl)c(Cl)c(Cl)c(Cl)c1Cl,inactive,inactive,inactive,30 µM (active) and 30.6 µM (active),inactive,inactive,inactive,inactive,inactive,inactive,inactive,inactive,inactive,inactive,–,–,–,inactive,–,–
CCN(CC)C(=O)SCc1ccc(Cl)cc1,inactive,inactive,inactive,inactive,inactive,inactive,inactive,inactive,inactive,inactive,inactive,inactive,inactive,inactive,–,–,–,inactive,–,–
CCN(N=O)C(N)=O,inactive,inactive,inactive,inactive,–,inactive,inactive,inactive,inactive,inactive,inactive,inactive,inactive,inactive,–,inactive,–,inactive,inactive,–
c1nc[nH]n1,inactive,inactive,inactive,inactive,–,inactive,inactive,inactive,inactive,inactive,inactive,inactive,inactive,inactive,–,inactive,–,inactive,–,–
